Assay outcomes (PubChem)
Sampled rows, rich in hits. Any-hit rate of the full collection: about 15%.
RORgamma inh – ROR gamma (mouse) transcription inhibition. Drosophila S2 Gal4-RORgamma UAS-luciferase reporter, 20 h. hit rate 5.4% among 310,000. Potency, µM (titrated, usually from 53.6 µM), for inactives: at the highest dose activity change, negative = inhibition, most hits filed as inhibitors. P51450; further: nearly all actives have a fitted effect of over 60% in size
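Read-out: Photinus luciferase luminescence; inhibitors lower reporter signal. Insect Schneider cells with Gal4-ROR gamma fusion under metallothionein promoter, UAS reporter; 700 uM final copper sulfate induction, 20 hr, ambient temperature.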
DT40 TDP1 CPT – DT40-hTDP1 cell growth loss with CPT; chicken DT40 Tdp1-/-;hTDP1 cells + 20 nM CPT, ATP luminescence, 48 h; Potency, µM (highest dose often 46.2 µM), inactives show at the top dose activity change, negative = growth inhibition, most hits filed as inhibitors; hit rate 12% among 420,000; further: nearly all actives have a fitted effect of over 55% in size
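Chicken DT40 Tdp1-/- cells stably complemented with human TDP1 were seeded at 400 cells/well in medium containing 20 nM camptothecin, exposed to pin-transferred compounds, and grown at 37 °C for at least 48 hr. Viability was read as ATP luminescence.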
TDP1 cell noCPT – qHTS for Inhibitors of human tyrosyl-DNA phosphodiesterase 1 (TDP1): qHTS in cells in absence of CPT | DT40 Tdp1-/- hTDP1 cells, no CPT, ATP luminescence, 48 h | Potency, µM (top dose mostly 46.2 µM), inactives show at the highest dose activity change, negative = growth inhibition, usual class: inhibitors | hit rate 15% among 420,000 | AID 686978, 2013; further: nearly all actives have a fitted effect of over 55% in size
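Seeded 400 DT40-hTDP1 cells/well (vehicle DMSO, no 20 nM CPT); pinned compounds; ≥48 hr at 37 °C; CellTiter-Glo luminescence as viability measure.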
ALOX12 inh – inhibitors of human 12S-lipoxygenase ALOX12. P18054. purified 12hLO, xylenol orange hydroperoxide absorbance. Potency, µM (doses to about 108 µM), without a hit: at the highest dose activity change, negative = inhibition, actives largely listed as inhibitors. hit rate 1.1% among 580,000
Target sequence (P18054 whole entry, looked up): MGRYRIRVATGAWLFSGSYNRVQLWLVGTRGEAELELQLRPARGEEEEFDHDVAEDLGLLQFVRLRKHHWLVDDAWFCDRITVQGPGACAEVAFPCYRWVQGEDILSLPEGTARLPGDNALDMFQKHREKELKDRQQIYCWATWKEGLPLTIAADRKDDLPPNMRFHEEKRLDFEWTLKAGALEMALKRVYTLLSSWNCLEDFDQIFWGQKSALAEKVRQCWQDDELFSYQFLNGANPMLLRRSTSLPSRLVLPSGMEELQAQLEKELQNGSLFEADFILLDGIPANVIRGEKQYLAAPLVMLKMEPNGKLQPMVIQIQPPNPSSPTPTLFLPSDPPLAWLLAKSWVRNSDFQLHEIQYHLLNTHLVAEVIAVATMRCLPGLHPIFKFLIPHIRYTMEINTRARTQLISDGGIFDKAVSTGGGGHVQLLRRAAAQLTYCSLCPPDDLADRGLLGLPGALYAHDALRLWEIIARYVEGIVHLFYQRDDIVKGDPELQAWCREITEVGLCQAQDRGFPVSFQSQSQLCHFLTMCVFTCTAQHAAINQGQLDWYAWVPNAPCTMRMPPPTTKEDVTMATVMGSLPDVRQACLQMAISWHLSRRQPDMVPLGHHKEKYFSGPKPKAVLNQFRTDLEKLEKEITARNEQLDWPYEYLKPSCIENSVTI
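Hydroperoxide product was detected by ferrous iron/xylenol orange as the 573 to 405 nm absorbance ratio. Arachidonic acid at 40 uM (final) was turned over for 30 min at room temperature by 150 nM human 12hLO, pH 7.0 Hepes buffer, after 15 min compound preincubation.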
Gal4-VP16 FLuc – inhibits Gal4-VP16 luciferase reporter, ROR gamma counter-screen; Potency, µM (highest dose often 53.6 µM), for inactives: at the top dose activity, negative = inhibition, most hits filed as inhibitors; Drosophila S2 Gal4-VP16 UAS-luciferase, luminescence, 20 h; hit rate 3.5% among 310,000;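 further: Gal4-VP16 expression switched on by copper sulfate through the metallothionein promoter; nearly all actives have a fitted effect of over 50% in size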
ELG1 repair inh – ELG1-dependent DNA repair inhibition; Potency, µM (highest dose often 46.1 µM), inactives show top-dose activity change, negative = inhibition, hits mostly inhibitors; HEK293T ELG1-luciferase reporter, luminescence, 16 h; DNA damage induced by 5-fluorouridine; hit rate 2.3% among 330,000; further: nearly all actives have a fitted effect of over 55% in size
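DMSO vehicle served as the neutral condition. Each well held 2,000 cells given 5-fluorouridine plus compound; after 16 hr at 37 °C/5% CO2, ONE-Glo was added and luciferase measured 30 min later.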
* marks the source's active call; other numbers are inactive results; u = inconclusive; x = no result shown; [ ] = dose if it differs, or a comment. The call rests on the fitted dose curve; in most records, active means well fitted curve in the direction sought with a large enough effect; inconclusive means small, poorly fitted or top-dose-only effect, or another doubt; inactive means no such curve, though single readings can be large; an effect the other way counts as inactive or inconclusive. On the % scale 0 is the no-effect control and ±100 the full control effect; potency means the concentration at half of the fitted maximal effect.

SMILES	RORgamma inh	DT40 TDP1 CPT	TDP1 cell noCPT	ALOX12 inh	Gal4-VP16 FLuc	ELG1 repair inh
CCc1ccc(-n2c(SCc3ccccc3F)nc3[nH]ncc3c2=O)cc1	x	20.6µM*	16.4µM*	u	x	x
Cc1ccc(NS(=O)(=O)c2cccc(C(=O)Nc3ccc4oc(C)nc4c3)c2)cc1	x	x	x	0.0%	x	x
COc1ccc(C2C3=C(CCCC3=O)Nc3c(C#N)cnn32)c(OC)c1 (centres undefined)	x	x	x	-7.2%	x	x
Cc1nc(-c2ccc(C)c(S(=O)(=O)N3CCC(C(=O)Nc4ccc(Cl)cc4)CC3)c2)no1	x	16.4µM*	u	u	x	x
CC1CC(C)CN(S(=O)(=O)c2ccc(C(=O)N3CCCC3)cc2)C1 (centres undefined)	-9.1%	-15.5%	u	6.2%	5.1%	-30.2%
Cc1cnc(CC2CCCN(C(=O)CCc3c[nH]c4ccccc34)C2)n1C(C)C (centres undefined)	x	x	x	9.3%	x	x
O=C(c1ccco1)N1CCCN(Cc2nc(-c3ccc4c(c3)OCO4)no2)CC1	16.1%	-10.4%	16.4µM*	-12.9%	7.4%	6.5%
COc1ccc(N(C(=O)c2snc(C(N)=O)c2N)C(C(=O)NCc2ccccc2)c2ccc(O)cc2)cc1OC (centres undefined)	15.4%	-1.7%	u	-0.9%	u	3.4%
CS(=O)(=O)N1C[C@@H](Oc2ccccc2)C[C@H]1C(=O)N1CCCC1	x	x	x	-8.3%	x	x
Clc1ccc(CSc2ncnc3nc[nH]c23)cc1	16.1%	u	23.1µM*	-1.5%	16.4%	14.4%
COc1cc(CNc2ccc(N3CCOCC3)c(C(=O)O)c2)cc(Cl)c1OC	x	x	x	-71.2%	x	x
CCCCCc1ccc(C)cc1O	-3.4%	-67.6%	-72.4%	x	u	x
CCC(C)NC(=O)Cn1nc(C)c2sc(-c3ccccc3)nc2c1=O (centres undefined)	x	x	x	20.3%	x	x
Cc1cc2c(NC(=O)Nc3ccc(C(C)(C)C)cc3)cccc2nn1	36.9%	u	u	-2.1%	-14.9%	14.6µM*
CSc1ccccc1NS(=O)(=O)c1cccc2nonc12	11.2µM*	1.9%	15.0%	u	-18.0%	1.2%
CC(C)C[C@H](N)c1cn([C@@H](CCCCN)C(=O)N2CCNCC2)nn1	-17.7%	8.2µM*	6.51µM*	0.1%	-4.7%	16.6%
Cc1ccc(-n2cc(-c3ccc([N+](=O)[O-])cc3)[nH]c2=S)c(C)c1	1.26µM*	16.4µM*	16.4µM*	u	6.31µM*	-28.8%
Cc1ccc(Nc2c(-c3ccc(N4CCOCC4)cc3)nc3c(C)cccn23)cc1	x	16.4µM*	14.6µM*	2.2%	x	x
COc1ccc(-n2nc3c(N4CCCC(C(=O)NCc5cccc(F)c5)C4)nnc(C)c3c2C)cc1 (centres undefined)	x	8.2µM*	13µM*	4.9%	x	x
CC1CCN(CC(O)COCCC23CC4CC(CC(C4)C2)C3)CC1 (centres undefined)	6.6%	20.6µM*	20.6µM*	-6.0%[57.4 µM]	0.4%	u
COc1ccc(N2Cc3c(NCCOc4ccccc4)ncnc3N(C)CC2=O)cc1	x	x	x	1.9%	x	x
CCn1cc(C#N)c(=O)n(Cc2nnc(-c3ccccc3)o2)c1=O	x	x	x	7.1%	x	x
CSc1nc(Cl)cc(Nc2ccccc2N)n1	28.0%	9.7%	-8.1%	6.0%	-9.6%	u
CCOc1cc(/C=C/c2nc3ccccc3c(=O)[nH]2)ccc1O	14.9%	u	u	-22.5%	29.9%	28.9%
CC(C)(C)OC(=O)C[C@@H]1C/C=C\C[C@H](CC(=O)N(CCO)Cc2ccccc2)C(=O)N[C@H](C(C)(C)C)COC1=O	x	u	u	0.2%	x	u
SMILES	RORgamma inh	DT40 TDP1 CPT	TDP1 cell noCPT	ALOX12 inh	Gal4-VP16 FLuc	ELG1 repair inh
O=C(C1=C[C@@H](C2CCCCC2)C[C@@H](OCc2ccc(CO)cc2)O1)N1CCN(Cc2ccc3c(c2)OCO3)CC1	11.8%	u	16.4µM*	-3.4%	-22.6%	u
C[S+](=O)([O-])N1Cc2ccccc2CC12CN(C(=O)c1ccccc1F)C2	x	x	x	0.9%	x	x
Cc1cccc(Nc2n[nH]c(=S)s2)c1C	u	15.1%	-0.9%	6.31µM*	-13.3%	15.9%
CC1CCCN(c2ccc3nc4ccccc4c(=O)n3n2)C1 (centres undefined)	8.91µM*	u	u	-17.7%	4.47µM*	u
Cc1cc(C(=O)O)cc(Br)c1N	-23.3%	15.0%	4.9%	2.9%	-15.1%	16.4%
Cc1cccc(NC(=S)NC(=O)c2cccs2)n1	3.55µM*	-0.6%	-13.0%	16.1%	u	u
Oc1ccc(Cc2ccccc2)cc1	x	x	x	10.2%	x	x
COc1cc(CNc2ccc3[nH]c(=O)[nH]c3c2)cc(Cl)c1OCc1ccc(F)cc1	x	18.4µM*	14.6µM*	-25.7%	x	x
Cc1cccc(-c2ccc3[nH]c4c(c3c2)CCN2C[C@@H]([C@H](C)O)[C@@H](N(C)C(=O)Nc3ccc(F)cc3)C[C@@H]42)c1	x	16.4µM*	18.4µM*	-0.4%	x	x
CCCCCCC(=O)N1C/C=C\C(c2ccc(OC)cc2)N(Cc2ccc(F)cc2)C(=O)C1Cc1ccccc1 (centres undefined)	-40.4%	x	x	x	u	x
Cc1ccc2[nH]c(=O)c(CN(Cc3ccccc3Cl)C(=O)N3CCOCC3)cc2c1	20.0%	u	20.6µM*	0.0%	8.1%	-3.0%
Cc1ccc(N2CCN(C(=S)Nc3ccccc3)CC2)cc1	6.31µM*	-8.8%	u	-7.7%	u	8.2%
COc1ccc(CN(C)C(=O)C2CSC3(C)CCC(=O)N23)c(OC)c1 (centres undefined)	x	11.6µM*	14.6µM*	-33.8%	x	x
O=C1c2ccccc2CCC12N=NCC2c1ccc(Br)cc1 (centres undefined)	16.9%	-29.6%	4.1%	0.0%	0.0%	9.6%
CCOC(=O)C(C)NC(=O)c1c(C)oc2ncn(CC(C)C)c(=O)c12 (centres undefined)	x	u	23.1µM*	u	x	x
CCCC(=O)c1ccc(N2CCCCCC2)c(F)c1	u	u	23.1µM*	10.9%	5.7%	u
Cc1ccc(Cc2c(C)nc3c(-c4ccccc4)c(C)[nH]n3c2=O)cc1	x	6.51µM*	4.61µM*	-13.8%	x	x
Cc1cccc(NC(=O)CSc2nccn2-c2cccc(Cl)c2)c1C	x	20.6µM*	u	2.8%	x	x
Cn1c(COc2cc(Cl)ccc2Cl)n[nH]c1=S	x	x	x	50.1µM*	x	x
